In PubChem BioAssay (NCI):
About 83,000 compounds went through this panel and 20% of them were active in at least one assay; those are over-represented in the sample as a whole.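 Plates (96-well) were seeded with cells, treated with compound at one concentration, and incubated for 48 hours before percent growth was determined.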 Activity calls are given as the source filed them. Rule for the calls: active = growth percent below 10; inactive = the rest.

Experiments:
Test in all cases: NCI-60 one-dose screen, 48 h (100 = growth as untreated, 0 = no growth, -100 = all killed)
Conditions in all cases: 10 µM
HT29 colon = system: HT29 colon
SNB-75 CNS = system: SNB-75 CNS
SNB-19 CNS = system: SNB-19 CNS
U251 CNS = system: U251 CNS
SK-MEL-5 melanoma = system: SK-MEL-5 melanoma
UACC-62 melanoma = system: UACC-62 melanoma
LOX IMVI melanoma = system: LOX IMVI melanoma
SK-MEL-2 melanoma = system: SK-MEL-2 melanoma
SK-MEL-28 melanoma = system: SK-MEL-28 melanoma

Measured: growth

COC(=O)c1ccc(=O)oc1
inactive: HT29 colon 113% | SNB-75 CNS 91.1% | SNB-19 CNS 103% | U251 CNS 97.4% | SK-MEL-5 melanoma 103% | UACC-62 melanoma 93.6% | LOX IMVI melanoma 98.4% | SK-MEL-2 melanoma 91.9%

COc1cc2c(cc1OC)N(CCO)C1=C(C(=O)OC1)C2c1ccc(Cl)c(Cl)c1 (stereo unspecified)
inactive: HT29 colon 94% | SNB-75 CNS 106% | SNB-19 CNS 98.3% | U251 CNS 96.8% | SK-MEL-5 melanoma 99.5% | UACC-62 melanoma 101% | LOX IMVI melanoma 95.9% | SK-MEL-28 melanoma 120%

COc1ccc(-c2nc3ccccn3c2-c2nnc(-c3cc(OC)c(OC)c(OC)c3)o2)cc1
inactive: HT29 colon 70.4% | SNB-75 CNS 59.9% | SNB-19 CNS 44.5% | U251 CNS 45.8% | SK-MEL-5 melanoma 44.7% | UACC-62 melanoma 68.5% | LOX IMVI melanoma 78.1% | SK-MEL-28 melanoma 83.6% | SK-MEL-2 melanoma 92.1%

CCOC(=O)N1C/C(=C/c2ccc(Cl)cc2)C(=O)/C(=C/c2ccc(Cl)cc2)C1
active: HT29 colon -40% | LOX IMVI melanoma -56.8%
inactive: SNB-75 CNS 66% | SNB-19 CNS 77.3% | U251 CNS 12.1% | SK-MEL-5 melanoma 88.1% | UACC-62 melanoma 67.6% | SK-MEL-28 melanoma 105% | SK-MEL-2 melanoma 84.7%

O=C(Nc1ccncc1)C(=O)c1cn(S(=O)(=O)c2cccc(Cl)c2)c2ccccc12
inactive: HT29 colon 29% | SNB-75 CNS 85.3% | SNB-19 CNS 89.8% | U251 CNS 61.2% | SK-MEL-5 melanoma 51.7% | UACC-62 melanoma 61.2% | LOX IMVI melanoma 44.6% | SK-MEL-28 melanoma 86.5% | SK-MEL-2 melanoma 57.7%

CCN(CC)CCN1CC(=O)Nc2cc(Cl)ccc21
inactive: HT29 colon 112% | SNB-75 CNS 92.1% | SNB-19 CNS 104% | U251 CNS 99.7% | SK-MEL-5 melanoma 98.6% | UACC-62 melanoma 94.4% | LOX IMVI melanoma 102% | SK-MEL-28 melanoma 115% | SK-MEL-2 melanoma 104%

CCc1ccc2c(c1)N(CCO)C1=C(C(=O)OC1)C2c1ccccc1 (stereo unspecified)
inactive: HT29 colon 86.3% | SNB-75 CNS 88% | SNB-19 CNS 104% | U251 CNS 45.4% | SK-MEL-5 melanoma 87.3% | UACC-62 melanoma 70.6% | LOX IMVI melanoma 94.5% | SK-MEL-28 melanoma 90.9%

CCN(CCCCCCCCCCN1CC(=O)N(CCCCCCCCCCN(CC)Cc2ccccc2OC)CC1=O)Cc1ccccc1OC
active: HT29 colon -57.8% | SNB-75 CNS -15.7% | SNB-19 CNS -20% | U251 CNS -71.1% | SK-MEL-5 melanoma -100% | UACC-62 melanoma -80.5% | LOX IMVI melanoma -86.6% | SK-MEL-2 melanoma -60.6%

COc1ccc(C(=O)/C=C/c2cc(-c3cc(OC)c(OC)c(OC)c3)n[nH]2)cc1
active: HT29 colon 1.28% | U251 CNS -2.19% | LOX IMVI melanoma -11.6%
inactive: SNB-75 CNS 43.6% | SNB-19 CNS 47.8% | SK-MEL-5 melanoma 57.2% | UACC-62 melanoma 52.3% | SK-MEL-28 melanoma 79.4% | SK-MEL-2 melanoma 70.4%

COc1ccc(-c2nc3sccn3c2-c2nc3c([nH]2)C(=O)c2ccccc2C3=O)cc1
inactive: HT29 colon 96.2% | SNB-75 CNS 81.7% | SNB-19 CNS 96.4% | U251 CNS 87.1% | SK-MEL-5 melanoma 89% | UACC-62 melanoma 82.2% | LOX IMVI melanoma 90.7% | SK-MEL-28 melanoma 89.6% | SK-MEL-2 melanoma 101%

O=C(Cc1csc2nc(-c3ccc(Cl)cc3)cn12)N/N=C/c1ccccc1O
inactive: HT29 colon 82.1% | SNB-75 CNS 68.6% | SNB-19 CNS 60.8% | U251 CNS 42.2% | SK-MEL-5 melanoma 45.8% | UACC-62 melanoma 46% | LOX IMVI melanoma 38.6% | SK-MEL-2 melanoma 75.8%

CCN(CC)CCCC(C)Nc1ccc2ccc(Cl)cc2n1 (stereo unspecified)
inactive: HT29 colon 86.1% | SNB-75 CNS 77% | SNB-19 CNS 104% | U251 CNS 92.7% | SK-MEL-5 melanoma 97.7% | UACC-62 melanoma 103% | LOX IMVI melanoma 95% | SK-MEL-28 melanoma 106% | SK-MEL-2 melanoma 117%

CN(CCc1ccccn1)c1ccccc1
inactive: HT29 colon 102% | SNB-75 CNS 92% | SNB-19 CNS 102% | U251 CNS 96.4% | SK-MEL-5 melanoma 103% | UACC-62 melanoma 98% | LOX IMVI melanoma 102% | SK-MEL-28 melanoma 101% | SK-MEL-2 melanoma 101%

COc1ccc(NC(=O)CSc2nc3ccccc3c(=O)n2CCc2ccccc2)cc1
inactive: HT29 colon 110% | SNB-75 CNS 28.7% | SNB-19 CNS 59.4% | U251 CNS 71.4% | SK-MEL-5 melanoma 86.6% | UACC-62 melanoma 89.8% | LOX IMVI melanoma 92.9% | SK-MEL-28 melanoma 91.6% | SK-MEL-2 melanoma 121%

O=C1OCC2=C1C(c1cccc(Br)c1)c1cc3c(cc1N2CCO)CCC3 (stereo unspecified)
active: HT29 colon -12.1% | U251 CNS 5.68% | SK-MEL-5 melanoma -12.6%
inactive: SNB-75 CNS 37.5% | SNB-19 CNS 28.8% | UACC-62 melanoma 20.2% | LOX IMVI melanoma 15.5% | SK-MEL-28 melanoma 62%

O=C(Nc1ccccc1)Nc1cccc(-n2cc(-c3ccncc3)c(-c3ccc(O)c(Cl)c3)n2)c1
active: U251 CNS -9.56%
inactive: HT29 colon 64.7% | SNB-75 CNS 48.3% | SNB-19 CNS 77.2% | SK-MEL-5 melanoma 42.8% | UACC-62 melanoma 43.8% | LOX IMVI melanoma 47.7% | SK-MEL-28 melanoma 43.6%

Oc1[nH]c2cc(Cl)ccc2c1/C=c1/ccc2c(c1)N=C(c1cc(F)cc(F)c1)N=2
inactive: SNB-19 CNS 64.5% | U251 CNS 20.7% | SK-MEL-5 melanoma 15.5% | UACC-62 melanoma 36.4% | LOX IMVI melanoma 37.7% | SK-MEL-28 melanoma 40.1% | SK-MEL-2 melanoma 20.4%
active: HT29 colon 3.28% | SNB-75 CNS -21.5%

CC(=O)c1cc(Br)ccc1O
inactive: HT29 colon 116% | SNB-75 CNS 106% | SNB-19 CNS 109% | U251 CNS 108% | SK-MEL-5 melanoma 104% | UACC-62 melanoma 104% | LOX IMVI melanoma 103% | SK-MEL-28 melanoma 105% | SK-MEL-2 melanoma 106%

O=C(Nc1ccc(Cl)c([N+](=O)[O-])c1)Nc1nc2ccccc2s1
inactive: HT29 colon 87.3% | SNB-75 CNS 94.2% | SNB-19 CNS 84.2% | U251 CNS 84% | SK-MEL-5 melanoma 74.3% | UACC-62 melanoma 70% | LOX IMVI melanoma 91.4% | SK-MEL-28 melanoma 98.8%

Cc1cccc(Cl)c1NC(=O)c1ccc2nc(NC(=O)NC3CCN(C)CC3)sc2c1
inactive: HT29 colon 29.6% | SNB-19 CNS 102% | U251 CNS 80.5% | SK-MEL-5 melanoma 71.6% | UACC-62 melanoma 106% | LOX IMVI melanoma 79.7% | SK-MEL-28 melanoma 108% | SK-MEL-2 melanoma 126%
active: SNB-75 CNS 6.73%

N#Cc1cc(-c2cc3ccccc3o2)oc1N
inactive: SNB-75 CNS 24.4% | SNB-19 CNS 24.5% | UACC-62 melanoma 29.2% | SK-MEL-28 melanoma 41.2% | SK-MEL-2 melanoma 10.2%
active: HT29 colon 7.97% | U251 CNS 3.63% | SK-MEL-5 melanoma -86.7% | LOX IMVI melanoma 3.98%

COc1ccc2c(c1)[n+]([O-])c(C#N)c(NC(=O)c1ccco1)[n+]2[O-]
inactive: HT29 colon 101% | SNB-75 CNS 110% | SNB-19 CNS 95.6% | U251 CNS 98.5% | SK-MEL-5 melanoma 79.3% | UACC-62 melanoma 98.2% | LOX IMVI melanoma 95.1% | SK-MEL-28 melanoma 120%

O=C(Nc1cccc(-n2cc(-c3ccncc3)c(-c3cc(O)cc(Cl)c3)n2)c1)c1cc(C(F)(F)F)cc(C(F)(F)F)c1
inactive: HT29 colon 19.7% | SNB-75 CNS 52.7% | SNB-19 CNS 63.1% | U251 CNS 37.2% | SK-MEL-5 melanoma 64.5% | UACC-62 melanoma 69.3% | LOX IMVI melanoma 10.5% | SK-MEL-28 melanoma 63.6% | SK-MEL-2 melanoma 57.8%

Clc1ccc(-c2cn(-c3ccccc3)c(-c3ccccc3)n2)c(Cl)c1
active: HT29 colon -100% | SNB-75 CNS -83.3% | U251 CNS -100% | LOX IMVI melanoma -76.3% | SK-MEL-28 melanoma 6.05%
inactive: SNB-19 CNS 43.7% | SK-MEL-5 melanoma 68.1% | UACC-62 melanoma 37%

O=C(Nc1cccc(-n2cc(-c3ccncc3)c(-c3ccc(O)c(Cl)c3)n2)c1)Nc1cccc(C(F)(F)F)c1
inactive: HT29 colon 22% | SNB-19 CNS 32.2%
active: SNB-75 CNS -0.929% | U251 CNS -70.8% | SK-MEL-5 melanoma -49% | UACC-62 melanoma -49.9% | LOX IMVI melanoma 1.13% | SK-MEL-28 melanoma -5.89%

COc1ccc(-c2nc(-c3nc4cc(Cl)c(Cl)cc4[nH]3)c3ccccn23)cc1
inactive: HT29 colon 51.4% | SNB-19 CNS 50.5% | U251 CNS 22.6% | SK-MEL-5 melanoma 48.3% | UACC-62 melanoma 88.9% | LOX IMVI melanoma 43.6% | SK-MEL-28 melanoma 62.2% | SK-MEL-2 melanoma 58.1%
active: SNB-75 CNS -29.1%

COc1cccc(C(=O)Nc2ccc(CN3CCc4nc5cc(OC)c(OC)cc5cc43)cc2)c1
inactive: HT29 colon 16.2% | SNB-75 CNS 49.2% | SNB-19 CNS 69.7% | U251 CNS 33.9% | SK-MEL-5 melanoma 50.1% | UACC-62 melanoma 67.3% | LOX IMVI melanoma 31.3% | SK-MEL-28 melanoma 73.2%

COc1ccc(-c2nc(-c3nc4cc(Cl)c(F)cc4[nH]3)c3ccccn23)cc1
inactive: HT29 colon 31.5% | SNB-75 CNS 66.2% | SNB-19 CNS 55.5% | U251 CNS 62.5% | SK-MEL-5 melanoma 59.4% | UACC-62 melanoma 74.5% | LOX IMVI melanoma 65.9% | SK-MEL-28 melanoma 91.8% | SK-MEL-2 melanoma 50%

COc1cc(NC(=O)CSc2nc3ccccc3c(=O)n2CCc2ccccc2)cc(OC)c1OC
active: SNB-75 CNS -26.7% | U251 CNS -12.5% | SK-MEL-5 melanoma -41.9% | SK-MEL-2 melanoma -2.19%
inactive: HT29 colon 15.4% | SNB-19 CNS 27% | UACC-62 melanoma 25.3% | LOX IMVI melanoma 30.6% | SK-MEL-28 melanoma 37.5%

CC12O[C@H](C[C@@H](OC(=O)c3ccccc3)[C@H]1O)n1c3ccccc3c3c4c(c5c6ccccc6n2c5c31)C(=O)NC4=O
inactive: HT29 colon 78.5% | SNB-75 CNS 45.7% | SNB-19 CNS 101% | U251 CNS 77.1% | SK-MEL-5 melanoma 48.6% | UACC-62 melanoma 55% | LOX IMVI melanoma 72.7% | SK-MEL-28 melanoma 90.4%

COc1cc(Nc2ncnc(Nc3ccc4c(n3)NC(=O)C(C)(C)O4)n2)cc(OC)c1OC
inactive: SNB-19 CNS 31.1% | U251 CNS 15.9% | SK-MEL-5 melanoma 48.2% | UACC-62 melanoma 20.3% | SK-MEL-28 melanoma 51.2% | SK-MEL-2 melanoma 46.5%
active: HT29 colon -12.6% | SNB-75 CNS -80.3% | LOX IMVI melanoma -27%
